Data as given in PubChem BioAssay (NCATS).
Results filed as inconclusive are left out. Entries that show only a call come without a potency. Activity calls are given as the source filed them. Calls come from the whole dose curve; as a rule, active = well fitted inhibition curve with a large enough effect; inconclusive = small, poorly fitted or top-dose-only effect; inactive = flat fitted curve, though single readings scatter. Peptide text beside a SMILES is read from it.

Each compound was assayed on C2A (assay: qHTS profiling for inhibitors of Plasmodium falciparum proliferation (AID 504749; note: nearly all actives have a fitted effect of over 60% in size)). Details: P. falciparum in erythrocytes, SYBR Green DNA, 72 h; series mostly up to 12.8 µM.
Summary of the method: (§1)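 Readout was DNA-dye fluorescence from lysed cultures, ex 485/em 535 nm. Parasitized red cells had grown 72 h with compound; data scaled between 0.29 uM artemisinin and DMSO wells and corrected using vehicle-only plates.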
Potency is the fitted concentration of half-maximal effect.

Compound | Potency
CN(C)CCCOC1C(C(O)CO)OC2OC(C)(C)O[C@@H]21 (stereo partly drawn) | inactive
CCC(C)C(=O)OC1CCC=C2C=CC(C)C(CCC3CC(O)CC(=O)O3)[C@@H]21 (stereo partly drawn) | inactive
CC(=O)OC1CCC2C3CCc4cc(O)ccc4C3CCC12C (stereo not drawn) | inactive
CC[C@@]12CCCN3CCc4c(n(c5ccccc45)[C@](O)(C(=O)OC)C1)C32 (stereo partly drawn) | inactive
NC(C(=O)O)[C@@H]1CC(Cl)=NO1 (stereo partly drawn) | 1.12 µM (active)
CN1CC(=O)N=C1N | inactive
OCC1OC([S-])[C@H](O)C(O)C1O.[Au+] (stereo partly drawn) | inactive
CC(C)C1CCC(C(=O)NC(Cc2ccccc2)C(=O)O)CC1 (stereo not drawn) | inactive
CCC(CCC(C)C1CCC2C3CC=C4CC(O)CC[C@@]4(C)C3CC[C@@]12C)C(C)C (stereo partly drawn) | inactive
C[C@]12CCC(=O)C=C1CCC1C2C(=O)C[C@]2(C)C1CC[C@]2(O)C(=O)CO (stereo partly drawn) | inactive
OCC1O[C@H](OC2C(CO)O[C@@](O)(CO)C2O)C(O)C(O)C1O (stereo partly drawn) | inactive
CC1(C)OC2CO[C@]3(COS(N)(=O)=O)OC(C)(C)OC3C2O1 (stereo partly drawn) | inactive
CC1(C)OC2CC(=O)OC[C@@]23C1CC(=O)[C@]1(C)C3CC[C@@]2(C)C(c3ccoc3)OC(=O)C3O[C@@]321 (stereo partly drawn) | inactive
CCOC(=O)C1=CC(OC(CC)CC)C(NC(C)=O)C(N)C1 (stereo not drawn) | inactive
COC1C=CO[C@@]2(C)Oc3c(C)c(O)c4c(O)c(c5c(nc6cc(C)ccn65)c4c3C2=O)NC(=O)/C(C)=C\C=CC(C)C(O)[C@@H](C)C(O)C(C)[C@@H](OC(C)=O)C1C (stereo partly drawn) | 10 µM (active)
COC(=O)C(Cc1ccccc1)NC(=O)C(N)CC(=O)O (stereo not drawn) (H-Asp-Phe-OMe; configuration not given here) | inactive
C[C@]12C=CC(=O)C=C1CCC1C2C(O)C[C@]2(C)C1CC[C@]2(O)C(=O)CO (stereo partly drawn) | inactive

Compound | Potency
CC1(C)S[C@H]2C(NC(=O)[C@@H](N)c3ccc(O)cc3)C(=O)N2[C@@H]1C(=O)O (stereo partly drawn) | inactive
CC(C)=CCC[C@](C)(O)C1CC=C(C)CC1 (stereo partly drawn) | inactive
CO[C@]12C(COC(N)=O)C3=C(C(=O)C(C)=C(N)C3=O)N1CC1NC12 (stereo partly drawn) | 1.26 µM (active)
C[C@]1(c2ccccc2)OC(C(=O)O)=CC1=O | inactive
CC(=O)N[C@H](CC(C)C)C(=O)O | inactive
COc1ccc2cc(C(C)CO)ccc2c1 (stereo not drawn) | inactive
COC1C=CO[C@@]2(C)Oc3c(C)c(O)c4c(O)c(c(C=NN5CCN(C)CC5)c(O)c4c3C2=O)NC(=O)/C(C)=C\C=CC(C)C(O)[C@@H](C)C(O)C(C)[C@H](OC(C)=O)C1C (stereo partly drawn) | 8.91 µM (active)
CC1CCC(C(C)C)C(=O)C1 (stereo not drawn) | inactive
CNC1CC(N)[C@H](O)[C@@H](O[C@@H]2OC(CO)C3OC4(OC(C(N)CO)C(O)C(O)C4O)O[C@@H]3[C@H]2O)C1O (stereo partly drawn) | inactive
CCCC(=O)O[C@]1(C(=O)CO)CCC2[C@@H]3CCC4=CC(=O)CC[C@]4(C)C3C(O)C[C@]21C (stereo partly drawn) | inactive
CC(=O)[C@]1(O)CCC2C3C=C(Cl)C4=CC(=O)C5CC5[C@@]4(C)C3CC[C@]21C (stereo partly drawn) | inactive
CC(=O)N[C@@H]1C(O)OC(CO)C(O)C1O (stereo partly drawn) | inactive
C/C1=C2N=C(/C=C3N=C(/C(C)=C4\[N-]C(C)(C5N=C1C(C)(CCC(=O)NCC(C)OP(=O)([O-])O[C@H]1C(O)C(n6cnc7cc(C)c(C)cc76)O[C@@H]1CO)C5CC(N)=O)C(C)(CC(N)=O)C4CCC(N)=O)C(C)(CC(N)=O)C\3CCC(N)=O)C(C)(C)C/2CCC(N)=O.[CH2-]C1OC(n2cnc3c(N)ncnc32)C(O)C1O.[Co] (stereo partly drawn) | inactive
O=C1OC(CO)C(O)C(O)C1O (stereo not drawn) | inactive
CNC1C(OC2C(O[C@@H]3C(O)C(O)[C@@H](N=C(N)N)C(O)C3N=C(N)N)OC(C)[C@@]2(O)CO)OC(CO)C(O)C1O (stereo partly drawn) | inactive
COc1cc(C2c3cc4c(cc3C(O[C@@H]3OC5COC(c6cccs6)OC5C(O)C3O)C3COC(=O)C23)OCO4)cc(OC)c1O (stereo partly drawn) | 2.24 µM (active)
Nc1nc2ncc(CNc3ccc(C(=O)NC(CCC(=O)O)C(=O)O)cc3)nc2c(=O)[nH]1 (stereo not drawn) | inactive

Each compound was assayed on CP185 in the same assay as above. Details: P. falciparum in erythrocytes, SYBR Green DNA, 72 h; series mostly up to 12.8 µM.
Summary of the method: as §1

Compound | Potency
CN(C)CCCOC1C(C(O)CO)OC2OC(C)(C)O[C@@H]21 (stereo partly drawn) | inactive
CCC(C)C(=O)OC1CCC=C2C=CC(C)C(CCC3CC(O)CC(=O)O3)[C@@H]21 (stereo partly drawn) | inactive
CC(=O)OC1CCC2C3CCc4cc(O)ccc4C3CCC12C (stereo not drawn) | inactive
CC[C@@]12CCCN3CCc4c(n(c5ccccc45)[C@](O)(C(=O)OC)C1)C32 (stereo partly drawn) | inactive
NC(C(=O)O)[C@@H]1CC(Cl)=NO1 (stereo partly drawn) | 2.82 µM (active)
CN1CC(=O)N=C1N | inactive
OCC1OC([S-])[C@H](O)C(O)C1O.[Au+] (stereo partly drawn) | inactive
CC(C)C1CCC(C(=O)NC(Cc2ccccc2)C(=O)O)CC1 (stereo not drawn) | inactive
CCC(CCC(C)C1CCC2C3CC=C4CC(O)CC[C@@]4(C)C3CC[C@@]12C)C(C)C (stereo partly drawn) | inactive
C[C@]12CCC(=O)C=C1CCC1C2C(=O)C[C@]2(C)C1CC[C@]2(O)C(=O)CO (stereo partly drawn) | inactive
OCC1O[C@H](OC2C(CO)O[C@@](O)(CO)C2O)C(O)C(O)C1O (stereo partly drawn) | inactive
CC1(C)OC2CO[C@]3(COS(N)(=O)=O)OC(C)(C)OC3C2O1 (stereo partly drawn) | inactive
CC1(C)OC2CC(=O)OC[C@@]23C1CC(=O)[C@]1(C)C3CC[C@@]2(C)C(c3ccoc3)OC(=O)C3O[C@@]321 (stereo partly drawn) | inactive
CCOC(=O)C1=CC(OC(CC)CC)C(NC(C)=O)C(N)C1 (stereo not drawn) | inactive
COC1C=CO[C@@]2(C)Oc3c(C)c(O)c4c(O)c(c5c(nc6cc(C)ccn65)c4c3C2=O)NC(=O)/C(C)=C\C=CC(C)C(O)[C@@H](C)C(O)C(C)[C@@H](OC(C)=O)C1C (stereo partly drawn) | 10 µM (active)
COC(=O)C(Cc1ccccc1)NC(=O)C(N)CC(=O)O (stereo not drawn) (H-Asp-Phe-OMe; configuration not given here) | inactive
C[C@]12C=CC(=O)C=C1CCC1C2C(O)C[C@]2(C)C1CC[C@]2(O)C(=O)CO (stereo partly drawn) | inactive

Compound | Potency
CC1(C)S[C@H]2C(NC(=O)[C@@H](N)c3ccc(O)cc3)C(=O)N2[C@@H]1C(=O)O (stereo partly drawn) | inactive
CC(C)=CCC[C@](C)(O)C1CC=C(C)CC1 (stereo partly drawn) | inactive
CO[C@]12C(COC(N)=O)C3=C(C(=O)C(C)=C(N)C3=O)N1CC1NC12 (stereo partly drawn) | 0.708 µM (active)
C[C@]1(c2ccccc2)OC(C(=O)O)=CC1=O | inactive
CC(=O)N[C@H](CC(C)C)C(=O)O | inactive
COc1ccc2cc(C(C)CO)ccc2c1 (stereo not drawn) | inactive
COC1C=CO[C@@]2(C)Oc3c(C)c(O)c4c(O)c(c(C=NN5CCN(C)CC5)c(O)c4c3C2=O)NC(=O)/C(C)=C\C=CC(C)C(O)[C@@H](C)C(O)C(C)[C@H](OC(C)=O)C1C (stereo partly drawn) | 3.16 µM (active)
CC1CCC(C(C)C)C(=O)C1 (stereo not drawn) | inactive
CNC1CC(N)[C@H](O)[C@@H](O[C@@H]2OC(CO)C3OC4(OC(C(N)CO)C(O)C(O)C4O)O[C@@H]3[C@H]2O)C1O (stereo partly drawn) | inactive
CCCC(=O)O[C@]1(C(=O)CO)CCC2[C@@H]3CCC4=CC(=O)CC[C@]4(C)C3C(O)C[C@]21C (stereo partly drawn) | inactive
CC(=O)[C@]1(O)CCC2C3C=C(Cl)C4=CC(=O)C5CC5[C@@]4(C)C3CC[C@]21C (stereo partly drawn) | inactive
CC(=O)N[C@@H]1C(O)OC(CO)C(O)C1O (stereo partly drawn) | inactive
C/C1=C2N=C(/C=C3N=C(/C(C)=C4\[N-]C(C)(C5N=C1C(C)(CCC(=O)NCC(C)OP(=O)([O-])O[C@H]1C(O)C(n6cnc7cc(C)c(C)cc76)O[C@@H]1CO)C5CC(N)=O)C(C)(CC(N)=O)C4CCC(N)=O)C(C)(CC(N)=O)C\3CCC(N)=O)C(C)(C)C/2CCC(N)=O.[CH2-]C1OC(n2cnc3c(N)ncnc32)C(O)C1O.[Co] (stereo partly drawn) | inactive
O=C1OC(CO)C(O)C(O)C1O (stereo not drawn) | inactive
CNC1C(OC2C(O[C@@H]3C(O)C(O)[C@@H](N=C(N)N)C(O)C3N=C(N)N)OC(C)[C@@]2(O)CO)OC(CO)C(O)C1O (stereo partly drawn) | inactive
COc1cc(C2c3cc4c(cc3C(O[C@@H]3OC5COC(c6cccs6)OC5C(O)C3O)C3COC(=O)C23)OCO4)cc(OC)c1O (stereo partly drawn) | 2.24 µM (active)
Nc1nc2ncc(CNc3ccc(C(=O)NC(CCC(=O)O)C(=O)O)cc3)nc2c(=O)[nH]1 (stereo not drawn) | inactive
